High-throughput results deposited in PubChem BioAssay by National Center for Advancing Translational Sciences (NCATS).
TDP1 cell CPT – DT40-hTDP1 cell growth loss with CPT; chicken DT40 Tdp1-/-;hTDP1 cells + 20 nM CPT, ATP luminescence, 48 h; Potency, µM (series often up to 46.2 µM), for inactives: at the highest dose activity change, negative = growth inhibition, most hits filed as inhibitors; actives 12% (n = 420,000); AID 686979; further: potency means the concentration at half of the fitted maximal effect; nearly all actives have a fitted effect of over 55% in size
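Cell growth measured by CellTiter-Glo luminescence after a minimum 48 h, 37 C compound exposure with 20 nM CPT in Tdp1-knockout DT40 cells stably expressing hTDP1, seeded 400/well; qHTS titration format.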
Giardia kill – Giardia lamblia killing; Giardia lamblia trophozoite viability; activity change, % at 7.66 µM, hits read low; actives 0.15% (n = 340,000); in the data active means activity change below about -80%; inconclusive means between about -30% and that limit;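 further: parasites exposed to compound for two days anaerobically before the ATP read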
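Viability, read as ATP luminescence: trophozoites at 100 cells/well, compound added, 48 hrs anaerobic at 37 deg C, then 15-30 min room-temperature development before reading.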
IL-1B inflam inh – inflammasome signaling inhibition, IL-1 beta readout; THP-1 LPS/ATP IL-1B secretion, AlphaLISA, 16 h; active compounds read low; activity change, % at 57.5 µM; actives 4.7% (n = 360,000); AID 743279; in the data active means activity change below about -50%; inconclusive means mostly about -30% to -49%
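THP-1 cells pretreated 1 hr with compounds (up to 57.5 uM final), then stimulated with LPS (250 ng/mL final) plus ATP (1.25 mM final); secreted IL-1B measured by AlphaLISA after 16 hr, decreased signal indicating inhibition.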
DT40 TDP1 no CPT – qHTS for Inhibitors of human tyrosyl-DNA phosphodiesterase 1 (TDP1): qHTS in cells in absence of CPT; DT40 Tdp1-/- hTDP1 cells, no CPT, ATP luminescence, 48 h; Potency, µM (top dose mostly 46.2 µM), for inactives: top-dose activity change, negative = growth inhibition, usual class: inhibitors; actives 15% (n = 420,000); further: potency means the concentration at half of the fitted maximal effect; nearly all actives have a fitted effect of over 55% in size
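Readout: luminescence from CellTiter-Glo after 30 min in the dark at RT. Cells: DT40 Tdp1-/- with stable hTDP1, 400/well. Exposure: compounds alone, ≥48 hr, 37 °C.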
ELG1 repair inh – inhibitors of ELG1-dependent DNA repair in HEK293T cells | AID 504467 | HEK293T ELG1-luciferase reporter, luminescence, 16 h; DNA damage induced by 5-fluorouridine | actives 2.3% (n = 330,000) | Potency, µM (titrated, usually from 46.1 µM), without a hit: at the top dose activity change, negative = inhibition, hits mostly inhibitors; further: potency means the concentration at half of the fitted maximal effect; nearly all actives have a fitted effect of over 55% in size
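HEK293T cells expressing luciferase-tagged ELG1 (2,000/well) received 5-Fluorouridine plus compound or DMSO for 16 hr at 37 °C. Luciferase was read by ONE-Glo luminescence after 30 min at room temperature.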
TDP1 inh – inhibitors of human tyrosyl-DNA phosphodiesterase TDP1 | Q9NUW8 | actives 0.28% (n = 350,000) | recombinant TDP1, AlphaScreen DNA substrate cleavage | Potency, µM (highest dose often 130 µM), inactives show at the highest dose activity change, negative = inhibition, actives largely listed as inhibitors; further: potency means the concentration at half of the fitted maximal effect; nearly all actives have a fitted effect of over 40% in size
Target sequence (Q9NUW8 whole entry, looked up): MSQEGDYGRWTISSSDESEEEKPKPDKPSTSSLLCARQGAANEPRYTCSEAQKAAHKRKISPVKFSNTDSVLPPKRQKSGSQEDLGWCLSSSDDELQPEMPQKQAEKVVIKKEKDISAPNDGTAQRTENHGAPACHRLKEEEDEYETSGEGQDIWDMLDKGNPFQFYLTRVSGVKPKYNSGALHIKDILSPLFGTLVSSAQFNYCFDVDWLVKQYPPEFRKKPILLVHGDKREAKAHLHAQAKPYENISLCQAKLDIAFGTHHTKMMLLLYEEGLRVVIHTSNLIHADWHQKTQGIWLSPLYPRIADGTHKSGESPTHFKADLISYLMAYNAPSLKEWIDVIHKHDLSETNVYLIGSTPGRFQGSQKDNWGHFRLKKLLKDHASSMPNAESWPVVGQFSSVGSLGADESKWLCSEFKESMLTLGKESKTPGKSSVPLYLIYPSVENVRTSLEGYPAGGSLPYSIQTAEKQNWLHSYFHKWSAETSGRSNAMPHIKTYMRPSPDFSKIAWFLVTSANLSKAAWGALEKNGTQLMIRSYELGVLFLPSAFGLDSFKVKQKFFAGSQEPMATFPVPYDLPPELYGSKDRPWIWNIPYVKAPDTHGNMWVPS
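Steps: enzyme plus compound, 15 min RT; add biotin/phosphotyrosine-FITC oligonucleotide (15 nM final), react 5 min; add donor/acceptor beads (10 ug/ml final), 10 min; read AlphaScreen. Tdp1 at 1 nM final.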
Active calls of the source: *; ? = inconclusive; · = no result given; [ ] = dose if it differs, or a comment. Hits are enriched below; roughly 19% of the tested compounds scored in any of these assays. Unless noted, the call rests on the fitted dose curve; in most records, active means well fitted curve in the direction sought with a large enough effect; inconclusive means small, poorly fitted or top-dose-only effect, or another doubt; inactive means no such curve, though single readings can be large; an effect the other way counts as inactive or inconclusive. On the % scale 0 is the no-effect control and ±100 the full control effect.

SMILES	TDP1 cell CPT	Giardia kill	IL-1B inflam inh	DT40 TDP1 no CPT	ELG1 repair inh	TDP1 inh
O=C(N/N=C/c1ccc2c(c1)OCO2)c1ccc(COCC(F)(F)C(F)F)cc1	-13%	-8	5	1%	-4%	56µM*
Cc1cccc(-n2c(C)cc(C)c(C#N)c2=O)c1	8%	-7	32	5%	?	6%
O=C(NCc1ccc(Cl)cc1)NCc1noc2ccccc12	?	·	·	?	·	-3%
OC(COc1c(F)cc(Br)cc1F)CN1CCOCC1 (stereo not given)	3%	6	-5	2%	2%	·
NC(Cc1ccc(C(F)(F)F)cc1)c1csc(Nc2cnccn2)n1 (stereo not given)	6.5µM*	·	?	5.8µM*	·	·
Cn1nc(C(=O)NCc2ccccc2Cl)c2c1-c1ccccc1SC2	?	·	·	?	·	-3%
CCCC[C@@H](C=O)NC(=O)[C@H](CC(C)C)NC(=O)[C@H](CC(C)C)NC(C)=O	1.3µM*	·	·	1.1µM*	·	9%
CC(C)(C)n1cnc2cc(NC(=O)c3cccs3)ccc21	?	2	-70*	23µM*	?	6%
O=C(c1ccccc1C(F)(F)F)N1CCN(S(=O)(=O)c2ccccc2)CC1	2%	11	-7	-7%	21µM*	0%
O=c1c2c(nc3c(-c4ccccc4)c[nH]n13)CCCC2	23µM*	9	-10	23µM*	-15%	9%
COc1ccc(OC(F)(F)F)cc1CC1(C)C(=O)Nc2c(Cl)ccc(Cl)c21 (stereo not given)	?	·	-11	?	·	·
Oc1ccc(O)c(Cc2nc3ccccc3[nH]2)c1	?	-13	-22	8.2µM*	8%	0%
COc1ccc(OC)c(CCNC(=O)C(=O)Nc2ccc3nc4n(c(=O)c3c2)CCCCC4)c1	13µM*	-10	-15	15µM*	?	-6%
CCc1nc2c(OCc3ccc(Cl)cc3Cl)cccn2c1N(C=O)Cc1ccc(OC)cc1	?	·	-67*	23µM*	·	·
CSC1=NC(=O)/C(=C\c2cccc3ccccc23)S1	-26%	-5	12	-18%	0%	3%
COc1ccc(CCNC(=O)c2ccc3c(c2)CCN3S(=O)(=O)c2ccccc2)cc1OC	16µM*	·	·	?	·	0%
NC(=O)c1cc(-c2csc(NCCc3ccccc3)n2)ccc1O	?	-16	-23	?	1%	13%
COc1ccccc1CN1CCCC(n2cc(C(=O)N3CCCCC3)nn2)C1 (stereo not given)	6%[9.04 µM]	·	·	-8%	·	·
C/C(=N\NC(=O)c1nnn(-c2nonc2N)c1CN(C)c1ccccc1)c1ccccc1O	8.2µM*	5	93	6.5µM*	?	1%
CCn1c(C(=O)NCc2cc(Br)ccc2OC)cc2oc3ccccc3c21	23µM*	·	·	?	·	2%
CCC1CN(C(=O)Nc2cccc(C)c2)c2cc(C)ccc2O1 (stereo not given)	?	-7	0	21µM*	2%	4%
CC(NC(=O)c1cccc(S(=O)(=O)N2CCc3ccccc32)c1)c1ccco1 (stereo not given)	?	-1	-6	18µM*	0%	1%
Cc1c(CCCN)c2ccccc2n1Cc1ccccc1	?	-5	-71*	16µM*	12%	5%
COc1ccc(CCn2cnc3c([nH]c4ccccc43)c2=O)cc1	-3%	-22	0	-8%	-2%	-10%
O=C(NNc1cc(Cl)cc(Cl)c1)c1sccc1Cl	?	16	·	?	·	·
SMILES	TDP1 cell CPT	Giardia kill	IL-1B inflam inh	DT40 TDP1 no CPT	ELG1 repair inh	TDP1 inh
COc1cccc(SCc2noc(C(=O)NCCC(C)C)c2C(=O)NCCC(C)C)c1	18µM*	7	-18	15µM*	·	·
CCOc1ccc(CCNC(=O)C2CCN(C(=O)N3CC(CC)Oc4ccc(C)cc43)CC2)cc1 (stereo not given)	?	·	·	?	·	-3%
O=[N+]([O-])c1ccc(C=NN2CCNC2=S)o1	18µM*	·	65	21µM*	·	·
Cc1ccn2c(CC(C)(C)C)c(-c3ccc(F)cc3)nc2c1	21µM*	·	11	21µM*	·	·
Cc1ccccc1OCc1nnc(SCC(=O)Nc2ccc3nc(SCC(=O)Nc4ccccc4)sc3c2)n1C	?	-22	27	15µM*	?	8%
C=CC[C@@H](CC(=O)N(CCO)Cc1ccccc1)C(=O)N[C@H](COC(=O)[C@@H](CC=C)CC(=O)OC(C)(C)C)Cc1ccccc1	18µM*	4	?	?	?	0%
CC(=O)N1CCCc2cc(S(=O)(=O)N3CCCC(C(=O)Nc4cc(C)ccc4C)C3)ccc21 (stereo not given)	?	7	14	-29%	?	1%
CCOC(=O)c1cc(C(=O)OCC)c2cccc(C)n2c1=O	7.3µM*	-15	-4	13µM*	-2%	-3%
NS(=O)(=O)c1ccc(NC(=O)Nc2ccc(Cl)cc2)cc1	-7%	12	-17	16µM*	?	2%
Cc1cc(C)cc(S(=O)(=O)N2CCN(c3nc(-c4cccs4)nc4ccccc34)CC2)c1	?	5	·	?	·	-2%
CCn1c2ccccc2c2cc(NC(=O)c3cccc([N+](=O)[O-])c3)ccc21	21µM*	-8	-13	21µM*	0%	5%
CC1CCN(C(=O)Cn2nnc(-c3ccc(C(C)C)cc3)n2)CC1	16µM*	49	24	?	-3%	·
CC1=C(C(=O)Nc2cccc(C(F)(F)F)c2)C(c2ccccn2)n2ncnc2N1 (stereo not given)	-19%	·	·	-24%	·	1%
CCN1CCN(c2ccc(NC(=O)c3ccc([N+](=O)[O-])o3)cc2Cl)CC1	0.58µM*	?	-107*	0.52µM*	?	3%
CCOC(=O)C1CCCN(S(=O)(=O)c2cc(OCC(N)=O)c(C)cc2Cl)C1 (stereo not given)	-15%	-4	-92*	-9%	-21%	-2%
O=C(Nc1nc(-c2ccc(S(=O)(=O)N3CCCCCC3)cc2)cs1)c1cccs1	?	22	10	21µM*	13µM*	3%
Oc1c(Br)cc(C=Nc2ccc3nc(-c4ccccc4)[nH]c3c2)c(O)c1Br	16µM*	-14	32	15µM*	?	3%
Cc1nc2ccccc2nc1OCC(=O)NCc1ccc2c(c1)OCO2	15µM*	-14	3	7.3µM*	0%	3%
COc1ccc(OC)c(NC(=O)CN2C(=O)NC3(CCOc4ccccc43)C2=O)c1 (stereo not given)	-2%	-30	-2	5%	-3%	2%
CCc1ccc(CN(Cc2cn[nH]c2-c2ccc(OC)cc2)C(=O)Nc2ccc(Br)cc2)cc1	23µM*	·	·	18µM*	·	0%
CC(C)(C)c1ccc(C(=O)NC(=S)Nc2ccc(N3CCOCC3)cc2)cc1	-25%	6	4	-26%	?	-1%
COc1cc(C)ccc1OCc1cc(C(=O)NC2CCOCC2)no1	0%	·	-9	-9%	·	·
